# Compound activity (PubChem BioAssay)
# Shown are actives, neighbours in structure and some others; about 6.6% of the full set was active somewhere.
# MCF10A rerep = A quantitative high throughput screen for small molecules that induce DNA re-replication in MCF 10a normal breast cells; MCF 10A DNA re-replication, Hoechst nuclear intensity, 48 h; Potency, µM (highest dose often 46.1 µM), inactives show at the highest dose activity, positive = re-replication, hits mostly activators; hit rate 2.9% among 350,000; also: % of control where 0% means no effect; nearly all actives have a fitted effect of over 50% in size
# RGS4 inh = Inhibitors of Regulator of G Protein Signaling (RGS) 4: qHTS; hit rate 0.039% among 390,000; Transcreener GDP fluorescence polarization, RGS4-accelerated GTP hydrolysis; AID 504845, 2011; Potency, µM (highest dose often 114 µM), without a hit: at the top dose activity change, negative = inhibition, hits mostly inhibitors; also: % is scaled to controls: 0 for no effect and ±100 for the full control effect; nearly all actives have a fitted effect of over 75% in size
# Target sequence (P49798 whole entry, looked up): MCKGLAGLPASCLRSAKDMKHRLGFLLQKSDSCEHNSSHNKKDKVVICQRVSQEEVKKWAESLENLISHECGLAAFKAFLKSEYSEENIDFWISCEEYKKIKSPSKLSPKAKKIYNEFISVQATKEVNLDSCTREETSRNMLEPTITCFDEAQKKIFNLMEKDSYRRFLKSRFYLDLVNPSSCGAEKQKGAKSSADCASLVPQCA
#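 MLSMR compounds (23 nl, pin-transferred) preincubated 10 min at room temperature with a 500nM (2x) first reagent, then RGS4 at 900nM (2x) plus Transcreener GDP mix added; fluorescence polarization (620/688 nm) read before and after 90 min at 30 °C.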
# KB-V1 MDR tox = qHTS assay for MDR1-selective chemotherapeutics: Primary screen using the drug-selected MDR subline cells KB-V1. KB-V1 MDR cells viability, CellTiter-Glo, 72 h. Potency, µM (series often up to 46.1 µM), hits mostly cytotoxic. hit rate 3.4% among 400,000. AID 1347076, 2019; also: % is scaled to controls: 0 for no effect and ±100 for the full control effect; nearly all actives have a fitted effect of over 60% in size
#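 In this primary screen, KB-V1 cells overexpressing P-gp are incubated with library compounds (lowest to highest concentration) for 72 h at 37 degrees C before a luminescent ATP viability read.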
# SW480 rerep = A quantitative high throughput screen for small molecules that induce DNA re-replication in SW480 colon adenocarcinoma cells. Potency, µM (doses to about 46.1 µM), inactives show at the top dose re-replication activation, hits mostly activators. hit rate 1.8% among 340,000. SW480 DNA re-replication, Hoechst DNA content imaging, 48 h; also: % of control where 0% means no effect; nearly all actives have a fitted effect of over 55% in size
#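 DNA re-replication was detected as more nuclei of elevated Hoechst intensity after 48 hr exposure to compound (23 nL pinned per well of 250 cells).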
# KB-3-1 cytotox = qHTS assay for MDR1-selective chemotherapeutics: Primary screen using the parental adenocarcinoma cell KB-3-1; Potency, µM (top dose mostly 46.1 µM), hits mostly cytotoxic; hit rate 1.4% among 400,000; KB-3-1 viability, CellTiter-Glo ATP luminescence, 72 h; AID 1347075, 2019; also: % is scaled to controls: 0 for no effect and ±100 for the full control effect; nearly all actives have a fitted effect of over 60% in size
#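 Luminescent ATP read-out (CellTiter-Glo) measures survival of drug-naive KB-3-1 cells after 72 h compound exposure at 37 °C. Titration series was screened from lowest to highest concentration, with DMSO vehicle plates as background controls.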
# TSG101-PTAP inh = qHTS Assay for Iinhibitors of HIV-1 Budding by Blocking the Interaction of PTAP/TSG101; Tumor susceptibility gene 101 protein (Homo sapiens), Q99816; Fluorescence polarization, FITC-PTAP peptide / Tsg101 binding; Potency, µM (top dose mostly 115 µM), for the others: at the top dose activity change, negative = inhibition, actives largely listed as inhibitors; 340,000 tested, under 10 active; AID 493005, 2010; active = well fitted inhibition curve with a large enough effect in the main read-out, with a control signal flat, not every such curve was filed as active; inconclusive = small, poorly fitted or top-dose-only effect, or effect the other way, or a change in a side signal; inactive = no such curve, though single readings can be large or run the other way; also: % of control where 0% means no effect
#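 Steps: Tsg101 binding domain dispensed (10 uM final), compounds pinned in DMSO, FITC-labeled PTAP-motif peptide added (50 nM final); after 20 min binding at room temperature, polarization measured.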
# An asterisk follows results filed as active; i = inactive; ? = inconclusive; . = not tested or not shown; [ ] = remark or other dose. Unless noted, calls follow the shape of the dose curve; as a rule, active = well fitted curve in the direction sought with a large enough effect; inconclusive = small, poorly fitted or top-dose-only effect, or another doubt; inactive = no such curve, though single readings can be large; an effect the other way counts as inactive or inconclusive. Potency is read from the fitted curve at half-maximal effect.
SMILES,MCF10A rerep,RGS4 inh,KB-V1 MDR tox,SW480 rerep,KB-3-1 cytotox,TSG101-PTAP inh
COc1ccc(-c2c(-c3ccccc3OC)oc3ccccc23)cn1,16µM*,15%,i,-4%,i,.
COc1ccc(S(=O)(=O)N2CCOCC2)cc1NC(=O)Cc1ccc2c(c1)OCCO2,-6%,-22%,18µM*,-2%,i,-3%
CC(C)N(C(=O)Cn1c(SCC(=O)NCc2ccc3c(c2)OCO3)nc2ccccc21)C(C)C,?,-12%[11.4 µM],i,0%,i,2%
CC1(C(=O)NC(=S)NNC(=O)c2ccncc2)CCCCC1,11%,-32%,?,9.2µM*,?,-3%
C/C(=N/NC(N)=S)c1ccc(Br)s1,0%,?,8.2µM*,?,?,-5%
Cc1ccc(F)cc1NC(=O)COC(=O)c1ccc(S(C)(=O)=O)c([N+](=O)[O-])c1,.,-17%,i,.,?,.
Cc1ccc2[nH]c(C)c(/C=C/c3cc[n+](C)cc3)c2c1,47%,-24%,i,?,2.1µM*,?
COc1ccc(-c2cc(NC=O)c3ncc(-c4cnn(C)c4)n3c2)cc1,.,.,18µM*,.,?,.
O=C(/C=C/c1ccc2c(c1)OCO2)Nc1nc(-c2ccc(F)cc2F)cs1,27%,.,.,0%,.,.
O=C(Nc1ccc(Cl)cn1)c1cccc(S(=O)(=O)N2CCCC2)c1,5%,-8%,16µM*,-13%,i,-1%
CCCN(CC(=O)Nc1cc(Cl)ccc1Cl)C(=O)c1ccc(N2CCCC2=O)cc1,2%,3%,7.3µM*,-4%,?,-5%
Cc1ccccc1/C=c1\s/c(=C\C(=O)C(C)(C)C)[nH]c1=O,16µM*,-6%,?,?,?,-2%
COc1ccc(CCn2c(=S)[nH]c(=O)c3nccnc32)cc1OC,.,11%,.,.,.,.
Cc1cc(C)n2nc(C)c(-c3ccc(Cl)cc3)c2n1,-3%,10%,i,-49%,?,-5%
Oc1ccc(-c2nc(-c3ccc(F)cc3)c(-c3ccncc3)[nH]2)cc1,10%,-5%[56.9 µM],i,3.5µM*,?,-5%
Cc1cccc(N2CC(c3nc4ccccc4n3CCC3CCCCC3)CC2=O)c1 (configuration not stated),.,4%,i,.,?,.
O=C(c1cc(COc2c(F)cccc2F)on1)N1CCC(c2ccncc2)CC1,?,2%,?,-5%,23µM*,-3%
CCCn1c(SCC(=O)N2CCN(c3ccccc3)CC2)nc2ccccc2c1=O,16%,24%,i,-8%,i,-5%
O=C(NCCc1ccccc1)c1sc2ncccc2c1-n1cccc1,.,6%,i,.,?,.
COc1cccc(CN2CCCN(Cc3ccc(F)cc3)S2(=O)=O)c1,.,8%,i,.,i,.
c1ccc(C2OC3c4cccc5cccc(c45)C3N2c2ccccc2)cc1 (configuration not stated),18µM*,-37%,i,?,i,-3%
COc1ccc(-c2nc(CSCC(=O)NCCc3ccccc3)c(C)o2)cc1,.,-10%,i,.,?,.
CCOc1ccccc1Nc1nnc(-c2cc3cc(Cl)ccc3oc2=O)s1,.,-15%,?,.,?,.
Clc1cccc(CSc2nnc(-c3c[nH]c4ccccc34)o2)c1,11µM*,-32%,?,-5%,i,2%
O=S(=O)(c1ccc2ncsc2c1)N1CCN(c2nc(-c3cccs3)nc3ccccc23)CC1,.,-2%,.,.,.,.
